Laboratory results published in PubChem BioAssay (EPA / NIEHS).
The source made the active and inactive calls. Rule for the calls: active = hit-call score of the fitted dose curve at least 0.9, where 1 is the maximum; inactive = score below 0.9.

Key:
[1] = ATG_CRE_CIS: Attagene CIS-FACTORIAL HepG2 Assay for human cAMP Responsive Element (CRE) binding protein 3 (AID 2282926); conditions: HepG2 CRE cis-reporter, Attagene multiplexed mRNA; actives raise or lower the signal
In short: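 Capillary electrophoresis of 6-FAM-labelled, HpaI-digested PCR products quantified reporter transcripts. These came from HepG2 transiently transfected with cis-element reporters and exposed to test chemicals for 24 hours, with DMSO defining baseline activity.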

[2] = ATG_CMV_CIS: Attagene CIS-FACTORIAL HepG2 Assay for human CMV (Internal Marker) (AID 2282928); conditions: HepG2 CMV promoter reporter, transcription factor profiling; actives raise or lower the signal;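 note: endpoint acts as a background internal control marker rather than a target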
In short: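 Fluorescence intensity of RT-PCR-derived reporter fragments, resolved by capillary electrophoresis, gives the signal. HepG2 liver cells bearing transfected cis-element reporters were treated 24 h; activity in either direction was fit relative to DMSO-treated controls.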

[3] = ATG_DR4_LXR_CIS: Attagene CIS-FACTORIAL HepG2 Assay for human Liver X Receptor (LXR), DR4 submotif (AID 2282929); conditions: HepG2 Attagene DR4 cis-reporter, mRNA transcription; actives raise or lower the signal
In short: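 HepG2 cells transiently transfected with cis-promoter-driven multiplexed reporter units (DR4 element) were dosed for 24 h. Reporter mRNA was quantified by RT-PCR, fluorescent primer extension, HpaI digestion and capillary electrophoresis; bidirectional fitting versus DMSO baseline.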

[4] = target: Aryl hydrocarbon receptor (Homo sapiens) (UniProt P35869); test: ATG_Ahr_CIS: Attagene CIS-FACTORIAL HepG2 Assay for human Aryl Hydrocarbon Receptor (Ahr) (AID 2282930); conditions: HepG2 AhR cis-factorial reporter transcription; actives raise or lower the signal
Chain of Aryl hydrocarbon receptor (Homo sapiens) (P35869 whole entry, looked up): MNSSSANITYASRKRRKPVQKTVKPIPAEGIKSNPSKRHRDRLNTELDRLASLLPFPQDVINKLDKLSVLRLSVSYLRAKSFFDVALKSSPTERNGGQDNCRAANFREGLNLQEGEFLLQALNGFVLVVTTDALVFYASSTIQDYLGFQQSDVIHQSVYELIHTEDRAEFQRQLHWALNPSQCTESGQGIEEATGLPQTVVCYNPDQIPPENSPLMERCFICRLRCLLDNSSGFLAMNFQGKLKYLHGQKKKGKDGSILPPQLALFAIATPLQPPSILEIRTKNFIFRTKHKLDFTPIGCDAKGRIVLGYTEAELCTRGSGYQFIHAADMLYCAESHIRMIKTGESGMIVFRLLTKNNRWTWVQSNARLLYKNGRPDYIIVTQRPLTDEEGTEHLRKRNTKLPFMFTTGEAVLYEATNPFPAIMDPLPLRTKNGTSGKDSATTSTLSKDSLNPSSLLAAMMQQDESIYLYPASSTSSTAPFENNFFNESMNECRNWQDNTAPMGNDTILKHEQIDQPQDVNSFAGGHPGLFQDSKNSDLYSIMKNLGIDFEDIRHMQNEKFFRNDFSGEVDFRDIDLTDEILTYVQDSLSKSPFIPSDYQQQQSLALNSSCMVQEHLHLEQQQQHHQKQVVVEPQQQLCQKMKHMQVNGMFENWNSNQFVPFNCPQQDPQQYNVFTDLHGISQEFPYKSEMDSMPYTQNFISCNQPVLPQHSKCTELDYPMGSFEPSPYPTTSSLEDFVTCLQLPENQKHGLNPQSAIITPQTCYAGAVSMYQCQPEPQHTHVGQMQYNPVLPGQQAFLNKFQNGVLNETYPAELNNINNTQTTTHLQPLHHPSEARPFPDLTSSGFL
In short: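 HepG2 cells transiently transfected with cis-element-driven multiplexed reporter transcription units; endogenous transcription factor activity measured as reporter mRNA 24 h after dosing. RT-PCR, 6-FAM labelling, HpaI digestion, capillary electrophoresis; bidirectional fitting versus DMSO baseline.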

[5] = ATG_AP_1_CIS: Attagene CIS-FACTORIAL HepG2 Assay for human Activator Protein 1 (AP-1) (AID 2282931); conditions: HepG2 Attagene cis-factorial AP-1 reporter mRNA; actives raise or lower the signal
In short: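 HepG2 cells transiently transfected with cis-element-driven multiplex reporter units; 24 h compound exposure. Reporter mRNA quantified by RT-PCR, FAM-labelled fragments resolved by capillary electrophoresis; bidirectional fit versus DMSO baseline.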

[6] = ATG_AP_2_CIS: Attagene CIS-FACTORIAL HepG2 Assay for human Activator Protein 2 (AP-2) (AID 2282932); conditions: HepG2 AP-2 cis-reporter, Attagene transcription factor profiling; actives raise or lower the signal
In short: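 Assay in transfected HepG2 with promoter-regulated reporters, 24 h incubation after dosing. Signal is reporter mRNA fluorescence (RT-PCR, capillary electrophoresis), analysed for both increases and decreases relative to DMSO controls.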

[7] = ATG_BRE_CIS: Attagene CIS-FACTORIAL HepG2 Assay for human Bone Morphogenetic Protein (BMP) Response Element (BRE) (AID 2282933); conditions: HepG2 BMP response element reporter, Attagene transcription factor profiling; actives raise or lower the signal
In short: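 Transient MRTU transfection of human HepG2 liver cells; 24 h compound treatment; total RNA isolated, reverse-transcribed, PCR-amplified, 6-FAM labelled, HpaI-cut, capillary electrophoresis. DMSO = negative control/baseline, bidirectional fit.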

[8] = target: Retinoic acid receptor alpha (Homo sapiens) (UniProt P10276); test: ATG_DR5_RAR_CIS: Attagene CIS-FACTORIAL HepG2 Assay for human Retinoic Acid Receptor Alpha (RARE), DR5 submotif (AID 2282934); conditions: HepG2 Attagene cis-factorial RARE DR5 reporter, mRNA; actives raise or lower the signal;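 for AC50: reporter responds to endogenous RAR alpha beta and gamma in HepG2 not RARA alone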
Chain of Retinoic acid receptor alpha (Homo sapiens) (P10276 whole entry, looked up): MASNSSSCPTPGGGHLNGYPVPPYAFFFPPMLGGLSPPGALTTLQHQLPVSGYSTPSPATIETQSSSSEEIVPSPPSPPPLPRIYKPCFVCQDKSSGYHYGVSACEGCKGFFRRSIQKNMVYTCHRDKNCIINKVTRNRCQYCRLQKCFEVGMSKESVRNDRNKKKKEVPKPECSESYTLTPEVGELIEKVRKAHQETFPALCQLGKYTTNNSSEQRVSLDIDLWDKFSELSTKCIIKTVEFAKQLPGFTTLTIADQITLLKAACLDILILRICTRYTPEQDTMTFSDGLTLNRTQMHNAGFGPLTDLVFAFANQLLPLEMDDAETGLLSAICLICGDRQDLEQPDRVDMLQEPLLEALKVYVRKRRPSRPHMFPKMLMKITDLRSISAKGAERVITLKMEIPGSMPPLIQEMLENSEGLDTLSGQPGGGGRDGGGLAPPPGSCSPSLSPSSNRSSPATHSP
In short: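 HepG2 cells transiently transfected with multiplexed reporter units under cis (DR5 RARE) promoters, so endogenous transcription factor activity is measured. After 24 h compound exposure, reporter mRNA is quantified by RT-PCR with fluorescent labelling and capillary electrophoresis; bidirectional fitting versus DMSO.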

[9] = target: Transcription factor E2F1 (Homo sapiens) (UniProt Q01094); test: ATG_E2F_CIS: Attagene CIS-FACTORIAL HepG2 Assay for human E2F Transcription Factor 1 (AID 2282935); conditions: HepG2 Attagene cis-reporter, E2F reporter RNA transcripts; actives raise or lower the signal
Chain of Transcription factor E2F1 (Homo sapiens) (Q01094 whole entry, looked up): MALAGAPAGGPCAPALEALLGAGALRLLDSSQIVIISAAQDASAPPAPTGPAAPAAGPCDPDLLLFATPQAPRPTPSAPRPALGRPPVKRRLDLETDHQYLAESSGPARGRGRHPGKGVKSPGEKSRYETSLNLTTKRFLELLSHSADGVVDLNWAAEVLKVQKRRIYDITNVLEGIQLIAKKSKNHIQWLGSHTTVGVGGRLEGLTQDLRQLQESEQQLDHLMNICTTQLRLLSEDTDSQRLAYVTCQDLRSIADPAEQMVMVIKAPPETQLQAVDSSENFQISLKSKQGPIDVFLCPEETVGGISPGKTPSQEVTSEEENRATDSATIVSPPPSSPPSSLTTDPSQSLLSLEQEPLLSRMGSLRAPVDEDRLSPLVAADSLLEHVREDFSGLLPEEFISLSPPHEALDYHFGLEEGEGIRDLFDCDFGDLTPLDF
In short: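 In this cis-factorial format, endogenous factor activity drives transfected reporters in HepG2; transcripts collected at 24 h are quantified by fluorescence after RT-PCR and capillary separation.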

[10] = target: CCAAT/enhancer-binding protein beta (Homo sapiens) (UniProt P17676); test: ATG_C_EBP_CIS: Attagene CIS-FACTORIAL HepG2 Assay for human CCAAT/Enhancer Binding Protein (C/EBP) beta (AID 2282927); conditions: HepG2 Attagene cis-factorial transcription factor reporter; actives raise or lower the signal
Chain of CCAAT/enhancer-binding protein beta (Homo sapiens) (P17676 whole entry, looked up): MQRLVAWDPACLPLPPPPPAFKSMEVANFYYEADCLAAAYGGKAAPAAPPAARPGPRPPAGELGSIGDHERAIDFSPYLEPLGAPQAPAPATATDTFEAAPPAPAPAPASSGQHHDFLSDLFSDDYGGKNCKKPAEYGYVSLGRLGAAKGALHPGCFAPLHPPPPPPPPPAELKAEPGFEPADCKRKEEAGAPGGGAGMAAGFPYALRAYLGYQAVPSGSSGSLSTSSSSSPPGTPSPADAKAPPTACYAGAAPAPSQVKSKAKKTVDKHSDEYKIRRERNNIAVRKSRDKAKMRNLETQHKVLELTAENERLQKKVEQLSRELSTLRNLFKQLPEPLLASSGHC
In short: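 RT-PCR/capillary electrophoresis fluorescence of reporter mRNA, 24 h post-dose, in HepG2 cells carrying transfected cis-promoter reporter units. Bidirectional curve fitting against DMSO baseline captures gain or loss of signal.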

Measured: AC50

C=CC(C)C#N (configuration not stated)
not listed: [10]
inactive: all other assays above

CC(=O)C(C)O (configuration not stated)
not listed: [10]
inactive: all other assays above

CC(=O)O[C@@H]1C[C@@H]2CC[C@@]1(C)C2(C)C
not listed: [1] | [3] | [10]
inactive: all other assays above

COC(=O)c1cccnc1
not listed: [1] | [6]
inactive: all other assays above

COC(C)(C)CC(C)=O
not listed: [1] | [10]
inactive: all other assays above

OCCCCC(O)CO (configuration not stated)
not listed: [1] | [6] | [10]
inactive: all other assays above

CCCC(C)C(O)CC (configuration not stated)
not listed: [1] | [5]
inactive: all other assays above

CC1=CC[C@@]23C[C@@H]1C(C)(C)[C@@H]2CC[C@H]3C
active: [3] 165 µM
not listed: [1] | [7]
inactive: all other assays above

Cc1c(Cl)cccc1[N+](=O)[O-]
not listed: [1]
inactive: all other assays above

CCCCCCCCCCCCCCCC(=O)OC/C=C(C)/C=C/C=C(C)/C=C/C1=C(C)CCCC1(C)C
not listed: [1]
inactive: all other assays above

C1=CC2C3C=CC(C3)C2C1 (configuration not stated)
active: [4] 98.5 µM
not listed: [1] | [2]
inactive: all other assays above

CCCCCCCCCCCC(=O)OCC(O)CO (configuration not stated)
active: [4] 21.3 µM | [5] 158 µM | [8] 100 µM
inactive: [10] | [2] | [7] | [9]

CCc1ccc(O)cc1
active: [4] 68.7 µM
not listed: [1] | [7]
inactive: all other assays above

COc1ccccc1[N+](=O)[O-]
not listed: [1] | [6]
inactive: all other assays above

O=C(O)CNc1ccccc1
active: [4] 15.1 µM
not listed: [1]
inactive: all other assays above

CCCC(=O)C(CC)Sc1ccoc1C (configuration not stated)
active: [5] 26.5 µM
not listed: [1]
inactive: all other assays above

COc1cc(CCC(C)=O)ccc1O
not listed: [1] | [3]
inactive: all other assays above

O=c1[nH]c(=O)c2cn[nH]c2[nH]1
not listed: [1] | [2]
inactive: all other assays above

CC(=O)CC(=O)Nc1ccc(C)cc1C
not listed: [1]
inactive: all other assays above

CN(C)CCOc1ccc(/C(=C(/CCCl)c2ccccc2)c2ccccc2)cc1
active: [3] 1.99 µM
not listed: [1] | [6]
inactive: all other assays above

C=C(CC(=O)O)C(=O)O
not listed: [1]
inactive: all other assays above

CCOC(=O)C1OC1c1ccccc1 (configuration not stated)
inactive: [10] | [6] | [7] | [9]
active: [2] 38.6 µM | [3] 37.6 µM | [4] 11.5 µM | [5] 43.6 µM | [8] 49.9 µM

C=Cc1ccncc1
active: [10] 26.2 µM | [2] 100 µM | [8] 27 µM
not listed: [1]
inactive: all other assays above

CCCCCC(C=O)=Cc1ccccc1
not listed: [1] | [5]
inactive: all other assays above

C[C@H]1O[C@@H](O[C@H]2[C@@H](O)C[C@H](O[C@H]3[C@@H](O)C[C@H](O[C@H]4CC[C@@]5(C)[C@H](CC[C@@H]6[C@@H]5C[C@@H](O)[C@]5(C)[C@@H](C7=CC(=O)OC7)CC[C@]65O)C4)O[C@@H]3C)O[C@@H]2C)C[C@H](O)[C@@H]1O
active: [10] 0.0593 µM | [2] 2.56 µM | [3] 0.11 µM | [6] 0.0857 µM
inactive: [4] | [5] | [8] | [9]
